Test results published in the supplement of paper PMC12819154, “High-throughput peptide-centric local stability assay extends protein–ligand identification to membrane proteins, tissues and bacteria” (Nature Structural & Molecular Biology, 2025).

Each target was assayed with CN[C@@H]1C[C@H]2O[C@@](C)([C@@H]1OC)n1c3ccccc3c3c4c(c5c6ccccc6n2c5c31)C(=O)NC4 [staurosporine] (assay: log2 fold change of tryptic peptide abundance, ligand vs vehicle (limited proteolysis) (log2 ratio); higher = more trypsin-susceptible (destabilized)). Details: ligand concentration: 20 uM; sample: mouse liver crude lysate; replicate design: treated separately.

Sequence of UniProt P26149 (P26149 whole entry): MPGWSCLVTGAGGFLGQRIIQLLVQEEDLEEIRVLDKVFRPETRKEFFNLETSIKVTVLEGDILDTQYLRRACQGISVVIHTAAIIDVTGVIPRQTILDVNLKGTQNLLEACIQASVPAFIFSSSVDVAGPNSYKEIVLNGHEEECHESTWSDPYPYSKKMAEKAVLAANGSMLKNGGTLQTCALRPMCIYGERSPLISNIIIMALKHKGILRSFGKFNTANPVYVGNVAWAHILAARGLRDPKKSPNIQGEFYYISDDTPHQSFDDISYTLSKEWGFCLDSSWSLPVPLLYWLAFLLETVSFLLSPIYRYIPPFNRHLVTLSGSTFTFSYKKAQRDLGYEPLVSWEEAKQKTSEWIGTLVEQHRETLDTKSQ
Sequence of UniProt Q5U5V2 (Q5U5V2 whole entry): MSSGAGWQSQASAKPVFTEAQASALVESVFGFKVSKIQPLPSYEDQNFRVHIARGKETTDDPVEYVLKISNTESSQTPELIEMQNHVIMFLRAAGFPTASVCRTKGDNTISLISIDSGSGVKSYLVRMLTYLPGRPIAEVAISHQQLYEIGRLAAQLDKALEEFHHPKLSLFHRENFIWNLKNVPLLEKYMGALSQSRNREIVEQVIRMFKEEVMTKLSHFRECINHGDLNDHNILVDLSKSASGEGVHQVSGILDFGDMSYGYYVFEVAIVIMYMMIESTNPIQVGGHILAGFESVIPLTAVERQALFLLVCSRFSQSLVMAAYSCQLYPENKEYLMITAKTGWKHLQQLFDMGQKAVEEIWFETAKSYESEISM
Sequence of UniProt P56657 (P56657 whole entry): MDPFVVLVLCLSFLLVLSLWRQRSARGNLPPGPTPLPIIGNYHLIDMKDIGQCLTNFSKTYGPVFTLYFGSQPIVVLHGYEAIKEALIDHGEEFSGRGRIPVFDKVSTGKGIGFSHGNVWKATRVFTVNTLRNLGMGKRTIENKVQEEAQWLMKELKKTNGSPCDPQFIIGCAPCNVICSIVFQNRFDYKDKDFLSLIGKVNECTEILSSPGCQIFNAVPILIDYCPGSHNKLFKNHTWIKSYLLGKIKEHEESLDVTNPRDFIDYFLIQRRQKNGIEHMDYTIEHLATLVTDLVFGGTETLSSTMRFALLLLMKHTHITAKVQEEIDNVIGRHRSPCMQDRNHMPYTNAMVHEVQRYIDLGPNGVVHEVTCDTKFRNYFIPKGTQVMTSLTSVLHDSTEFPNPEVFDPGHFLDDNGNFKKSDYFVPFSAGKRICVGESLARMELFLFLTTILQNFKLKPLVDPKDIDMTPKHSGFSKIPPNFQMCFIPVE
Sequence of UniProt P33622 (P33622 whole entry): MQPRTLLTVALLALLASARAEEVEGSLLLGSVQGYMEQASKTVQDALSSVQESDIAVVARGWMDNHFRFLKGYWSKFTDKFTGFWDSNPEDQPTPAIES
Sequence of UniProt P34914 (P34914 whole entry): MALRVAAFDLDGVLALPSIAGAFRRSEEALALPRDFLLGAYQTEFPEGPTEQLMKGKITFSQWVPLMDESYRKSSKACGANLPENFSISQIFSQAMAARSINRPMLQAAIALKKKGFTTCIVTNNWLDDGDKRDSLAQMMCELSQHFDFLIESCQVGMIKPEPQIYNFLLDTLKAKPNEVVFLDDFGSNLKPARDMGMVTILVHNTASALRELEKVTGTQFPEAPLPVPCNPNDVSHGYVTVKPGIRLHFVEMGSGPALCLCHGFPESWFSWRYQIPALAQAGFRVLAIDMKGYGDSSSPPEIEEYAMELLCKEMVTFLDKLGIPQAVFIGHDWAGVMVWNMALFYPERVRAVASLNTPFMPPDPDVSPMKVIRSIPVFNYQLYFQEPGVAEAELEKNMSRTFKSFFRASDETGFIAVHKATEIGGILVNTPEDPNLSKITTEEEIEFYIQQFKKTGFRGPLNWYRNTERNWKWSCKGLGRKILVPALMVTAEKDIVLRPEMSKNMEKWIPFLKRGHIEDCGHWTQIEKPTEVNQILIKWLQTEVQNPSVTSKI
Sequence of UniProt Q9QVP9 (Q9QVP9 whole entry, looked up): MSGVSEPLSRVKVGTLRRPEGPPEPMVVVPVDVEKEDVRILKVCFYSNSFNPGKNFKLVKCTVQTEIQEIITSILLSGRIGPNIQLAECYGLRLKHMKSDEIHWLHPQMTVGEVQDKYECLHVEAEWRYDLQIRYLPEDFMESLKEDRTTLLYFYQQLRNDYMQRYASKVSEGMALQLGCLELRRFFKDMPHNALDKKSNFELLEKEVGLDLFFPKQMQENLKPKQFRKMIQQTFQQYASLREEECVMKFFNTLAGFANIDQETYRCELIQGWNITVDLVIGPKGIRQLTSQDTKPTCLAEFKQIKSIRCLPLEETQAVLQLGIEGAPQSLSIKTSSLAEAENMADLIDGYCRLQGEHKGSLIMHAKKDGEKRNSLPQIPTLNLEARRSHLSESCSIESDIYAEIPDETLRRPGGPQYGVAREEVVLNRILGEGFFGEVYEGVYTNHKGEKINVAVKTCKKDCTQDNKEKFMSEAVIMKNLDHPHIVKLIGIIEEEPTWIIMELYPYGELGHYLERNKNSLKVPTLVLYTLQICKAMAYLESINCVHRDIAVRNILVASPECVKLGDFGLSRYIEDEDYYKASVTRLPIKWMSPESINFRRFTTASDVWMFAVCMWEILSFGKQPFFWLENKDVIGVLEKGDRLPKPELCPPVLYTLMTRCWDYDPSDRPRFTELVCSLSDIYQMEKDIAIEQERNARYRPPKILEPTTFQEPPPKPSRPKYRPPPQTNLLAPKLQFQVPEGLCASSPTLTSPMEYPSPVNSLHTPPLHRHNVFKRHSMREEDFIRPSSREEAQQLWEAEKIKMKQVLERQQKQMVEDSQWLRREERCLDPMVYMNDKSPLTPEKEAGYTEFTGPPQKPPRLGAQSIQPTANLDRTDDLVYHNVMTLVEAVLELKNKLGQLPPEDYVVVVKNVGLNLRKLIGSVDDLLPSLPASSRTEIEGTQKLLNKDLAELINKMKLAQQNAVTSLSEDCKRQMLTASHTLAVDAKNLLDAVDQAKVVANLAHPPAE
Sequence of UniProt Q05020 (Q05020 whole entry): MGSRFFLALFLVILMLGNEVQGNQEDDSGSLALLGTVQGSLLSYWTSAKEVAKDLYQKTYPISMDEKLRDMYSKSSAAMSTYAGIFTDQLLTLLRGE
Sequence of UniProt Q9WU79 (Q9WU79 whole entry): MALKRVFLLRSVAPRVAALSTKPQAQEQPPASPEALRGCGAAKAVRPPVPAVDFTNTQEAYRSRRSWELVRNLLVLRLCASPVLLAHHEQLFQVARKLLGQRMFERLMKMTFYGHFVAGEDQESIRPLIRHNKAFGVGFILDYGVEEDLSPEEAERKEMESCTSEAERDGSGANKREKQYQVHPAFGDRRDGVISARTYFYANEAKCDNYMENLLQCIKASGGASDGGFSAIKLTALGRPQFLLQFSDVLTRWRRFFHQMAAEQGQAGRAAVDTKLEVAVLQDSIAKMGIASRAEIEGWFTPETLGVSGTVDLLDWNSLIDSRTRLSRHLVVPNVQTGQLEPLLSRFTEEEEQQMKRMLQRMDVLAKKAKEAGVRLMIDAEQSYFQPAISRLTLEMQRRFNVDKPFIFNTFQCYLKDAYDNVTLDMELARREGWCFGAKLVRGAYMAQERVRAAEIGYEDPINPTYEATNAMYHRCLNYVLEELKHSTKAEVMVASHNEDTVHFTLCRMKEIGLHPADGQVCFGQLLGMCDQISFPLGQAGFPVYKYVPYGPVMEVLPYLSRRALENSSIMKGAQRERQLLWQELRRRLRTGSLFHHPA
Sequence of UniProt P70424 (P70424 whole entry): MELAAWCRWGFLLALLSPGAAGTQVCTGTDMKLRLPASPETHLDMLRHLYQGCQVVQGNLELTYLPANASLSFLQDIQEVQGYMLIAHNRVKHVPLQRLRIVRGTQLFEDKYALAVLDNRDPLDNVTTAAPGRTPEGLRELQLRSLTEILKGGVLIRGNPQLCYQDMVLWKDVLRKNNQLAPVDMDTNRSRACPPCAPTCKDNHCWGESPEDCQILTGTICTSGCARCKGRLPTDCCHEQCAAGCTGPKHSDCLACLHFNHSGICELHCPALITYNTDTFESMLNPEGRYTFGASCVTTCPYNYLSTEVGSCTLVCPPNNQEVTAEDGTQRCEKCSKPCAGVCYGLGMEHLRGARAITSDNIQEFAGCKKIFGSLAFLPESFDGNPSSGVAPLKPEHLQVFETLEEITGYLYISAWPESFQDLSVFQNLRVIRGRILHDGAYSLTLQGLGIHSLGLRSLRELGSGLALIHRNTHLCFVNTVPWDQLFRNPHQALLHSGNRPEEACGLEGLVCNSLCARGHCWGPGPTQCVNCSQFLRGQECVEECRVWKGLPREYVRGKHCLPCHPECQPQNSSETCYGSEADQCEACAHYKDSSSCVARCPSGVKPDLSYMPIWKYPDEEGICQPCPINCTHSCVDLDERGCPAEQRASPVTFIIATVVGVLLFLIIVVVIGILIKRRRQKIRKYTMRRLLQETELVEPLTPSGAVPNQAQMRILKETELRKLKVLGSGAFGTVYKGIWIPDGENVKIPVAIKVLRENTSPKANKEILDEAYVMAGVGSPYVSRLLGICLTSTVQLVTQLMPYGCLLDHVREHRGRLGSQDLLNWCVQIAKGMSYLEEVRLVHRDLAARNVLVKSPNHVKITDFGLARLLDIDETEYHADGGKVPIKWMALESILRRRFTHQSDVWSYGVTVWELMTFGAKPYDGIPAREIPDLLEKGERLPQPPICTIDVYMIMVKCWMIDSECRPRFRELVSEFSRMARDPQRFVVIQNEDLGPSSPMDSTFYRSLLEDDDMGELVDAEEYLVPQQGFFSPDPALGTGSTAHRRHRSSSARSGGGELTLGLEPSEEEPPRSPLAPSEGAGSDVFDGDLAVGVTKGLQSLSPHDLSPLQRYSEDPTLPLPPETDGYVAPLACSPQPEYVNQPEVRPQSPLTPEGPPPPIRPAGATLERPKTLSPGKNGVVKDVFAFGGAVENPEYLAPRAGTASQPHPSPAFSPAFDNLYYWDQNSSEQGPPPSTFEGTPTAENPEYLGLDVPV

**Q.** “UniProt Q921S7 (peptide sequence: HFVPWLAR, peptide start residue: 65)” was tested. Which log2 fold change did it give?
**A.** The log2 fold change was 0.415.

**Q.** For “UniProt Q8R1Z9 (peptide sequence: LSCNHVFHEFCIR, peptide start residue: 249)”, which log2 fold change is on record?
**A.** Its log2 fold change is 1.08.

**Q.** With “UniProt Q9D710 (peptide sequence: EFNLNELYQR, peptide start residue: 254)” as the target, how does the log2 fold change read?
**A.** Its log2 fold change is -0.349.

**Q.** Which log2 fold change does the source give for “UniProt Q05020 (peptide sequence: TYPISMDEK, peptide start residue: 59)” here?
**A.** The log2 fold change was 0.537.

**Q.** “UniProt Q9JM52 (peptide sequence: GNALKEDCIAYICR, peptide start residue: 122)” was tested. Which log2 fold change did it give?
**A.** Its log2 fold change is -0.672.

**Q.** Which log2 fold change does the source give for “UniProt Q3U214 (peptide sequence: YFLEMQDKLER, peptide start residue: 260)” here?
**A.** The log2 fold change was 0.698.

**Q.** Which log2 fold change does the source give for “UniProt Q922S4 (peptide sequence: AMGNRPMEMMDR, peptide start residue: 838)” here?
**A.** The log2 fold change was 0.447.

**Q.** For “UniProt P26149 (peptide sequence: YIPPFNR, peptide start residue: 311)”, which log2 fold change is on record?
**A.** Its log2 fold change is 0.476.

**Q.** How did the log2 fold change turn out when “UniProt O70551 (peptide sequence: SAEHYTETALDEIR, peptide start residue: 113)” was run?
**A.** The log2 fold change was -2.75.

**Q.** How did the log2 fold change turn out when “UniProt P24456 (peptide sequence: RVQQEIDAVIGQVR, peptide start residue: 333)” was run?
**A.** Its log2 fold change is -0.553.

**Q.** For “UniProt Q7TMR0 (peptide sequence: AHNAFDPSSVLLSR, peptide start residue: 459)”, which log2 fold change is on record?
**A.** The log2 fold change was 0.784.

**Q.** “UniProt Q8C078 (peptide sequence: DIKPSNLLVGEDGHIK, peptide start residue: 312)” was tested. Which log2 fold change did it give?
**A.** Its log2 fold change is -3.1.

**Q.** For “UniProt Q9Z2A0 (peptide sequence: HIIKENKVPYVTR, peptide start residue: 120)”, which log2 fold change is on record?
**A.** Its log2 fold change is -2.47.

**Q.** Which log2 fold change does the source give for “UniProt O35945 (peptide sequence: TVAMQISQK, peptide start residue: 491)” here?
**A.** The log2 fold change was -0.312.

**Q.** With “UniProt P34914 (peptide sequence: NWKWSCK, peptide start residue: 471)” as the target, how does the log2 fold change read?
**A.** Its log2 fold change is 0.437.

**Q.** With “UniProt Q9CYZ2 (peptide sequence: LGEWNEK, peptide start residue: 113)” as the target, how does the log2 fold change read?
**A.** Its log2 fold change is 0.397.

**Q.** Which log2 fold change does the source give for “UniProt Q8BGS7 (peptide sequence: LFQLPTPPLSR, peptide start residue: 35)” here?
**A.** Its log2 fold change is 0.348.

**Q.** Which log2 fold change does the source give for “UniProt P43883 (peptide sequence: DQYPYLR, peptide start residue: 38)” here?
**A.** The log2 fold change was 0.671.

**Q.** With “UniProt Q9QVP9 (peptide sequence: CWDYDPSDRPR, peptide start residue: 661)” as the target, how does the log2 fold change read?
**A.** Its log2 fold change is -1.22.

**Q.** For “UniProt Q9QZS5 (peptide sequence: TVAACDLLQGLLHKDQR, peptide start residue: 258)”, which log2 fold change is on record?
**A.** The log2 fold change was -2.7.

**Q.** With “UniProt Q5SW19 (peptide sequence: YLELLER, peptide start residue: 517)” as the target, how does the log2 fold change read?
**A.** Its log2 fold change is -0.493.

**Q.** With “UniProt Q04899 (peptide sequence: HANIVTLHDLIHTDR, peptide start residue: 176)” as the target, how does the log2 fold change read?
**A.** Its log2 fold change is -3.35.

**Q.** “UniProt Q6ZQ89 (peptide sequence: FIHQECLVQWLK, peptide start residue: 34)” was tested. Which log2 fold change did it give?
**A.** Its log2 fold change is 0.572.

**Q.** For “UniProt Q8BPM2 (peptide sequence: LLTHTFVGQPGLSR, peptide start residue: 271)”, which log2 fold change is on record?
**A.** The log2 fold change was -1.27.

**Q.** How did the log2 fold change turn out when “UniProt Q8BTW9 (peptide sequence: SYLDNFIK, peptide start residue: 321)” was run?
**A.** Its log2 fold change is -1.86.

**Q.** With “UniProt Q80ZM8 (peptide sequence: YFNPCYATAR, peptide start residue: 227)” as the target, how does the log2 fold change read?
**A.** Its log2 fold change is 1.12.

**Q.** How did the log2 fold change turn out when “UniProt P33622 (peptide sequence: GWMDNHFR, peptide start residue: 61)” was run?
**A.** Its log2 fold change is 0.483.

**Q.** Which log2 fold change does the source give for “UniProt P70424 (peptide sequence: VLGSGAFGTVYK, peptide start residue: 719)” here?
**A.** Its log2 fold change is -1.19.

**Q.** With “UniProt P14576 (peptide sequence: SAIDLEEMASGLNKRK, peptide start residue: 58)” as the target, how does the log2 fold change read?
**A.** Its log2 fold change is 0.95.

**Q.** With “UniProt Q99N91 (peptide sequence: GNEYQPSNIK, peptide start residue: 50)” as the target, how does the log2 fold change read?
**A.** The log2 fold change was 0.323.

**Q.** With “UniProt P56657 (peptide sequence: NHMPYTNAMVHEVQR, peptide start residue: 343)” as the target, how does the log2 fold change read?
**A.** The log2 fold change was -0.322.

**Q.** With “UniProt Q91VJ4 (peptide sequence: DTGHVYAMK, peptide start residue: 110)” as the target, how does the log2 fold change read?
**A.** Its log2 fold change is -3.23.

**Q.** Which log2 fold change does the source give for “UniProt P18653 (peptide sequence: ADPSQFELLK, peptide start residue: 57)” here?
**A.** Its log2 fold change is -1.44.

**Q.** How did the log2 fold change turn out when “UniProt P35917 (peptide sequence: VLGHGAFGK, peptide start residue: 850)” was run?
**A.** The log2 fold change was 1.38.

**Q.** How did the log2 fold change turn out when “UniProt Q5U5V2 (peptide sequence: ENFIWNLK, peptide start residue: 175)” was run?
**A.** The log2 fold change was -0.924.

**Q.** “UniProt Q9WU79 (peptide sequence: ASGGASDGGFSAIK, peptide start residue: 220)” was tested. Which log2 fold change did it give?
**A.** Its log2 fold change is 0.201.

**Q.** Which log2 fold change does the source give for “UniProt P47802 (peptide sequence: EKYNADYDLSAR, peptide start residue: 77)” here?
**A.** The log2 fold change was -0.346.

**Q.** How did the log2 fold change turn out when “UniProt Q9R233 (peptide sequence: GKGHLLLAATPGLAGR, peptide start residue: 215)” was run?
**A.** The log2 fold change was -1.39.
